From the supplement of paper PMC10849652
Targets with a hit are over-represented here; the source holds about 7,900 in all. About 0.6% of all pairs of compound and target were hits.

Biological target: ZW10 (UniProt O43264)
Experiment: log2 fold change, soluble protein after heating vs DMSO (PISA); higher = thermal stabilisation; K562 cells, 10 uM, 30 min; active = over 0.2 and 3.5 SD of the protein, either way, in both replicates (recomputed)
How it was run: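 Values are thermal stability changes relative to control samples and are taken from duplicates. They are stated as log2 fold changes. Before quantification by TMTpro 16plex LC-MS/MS with equalised channel sums, K562 cells at 2×10^6 cells/mL were treated with 10 μM compound for 30 min, heated in aliquots for 3 min across 48°C-58°C, pooled, extracted in PBS with 0.5% NP-40 at 4°C, and centrifuged at 21,000xg for 90 min to give the soluble supernatant.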

ZW10, sequence (O43264 whole entry, looked up): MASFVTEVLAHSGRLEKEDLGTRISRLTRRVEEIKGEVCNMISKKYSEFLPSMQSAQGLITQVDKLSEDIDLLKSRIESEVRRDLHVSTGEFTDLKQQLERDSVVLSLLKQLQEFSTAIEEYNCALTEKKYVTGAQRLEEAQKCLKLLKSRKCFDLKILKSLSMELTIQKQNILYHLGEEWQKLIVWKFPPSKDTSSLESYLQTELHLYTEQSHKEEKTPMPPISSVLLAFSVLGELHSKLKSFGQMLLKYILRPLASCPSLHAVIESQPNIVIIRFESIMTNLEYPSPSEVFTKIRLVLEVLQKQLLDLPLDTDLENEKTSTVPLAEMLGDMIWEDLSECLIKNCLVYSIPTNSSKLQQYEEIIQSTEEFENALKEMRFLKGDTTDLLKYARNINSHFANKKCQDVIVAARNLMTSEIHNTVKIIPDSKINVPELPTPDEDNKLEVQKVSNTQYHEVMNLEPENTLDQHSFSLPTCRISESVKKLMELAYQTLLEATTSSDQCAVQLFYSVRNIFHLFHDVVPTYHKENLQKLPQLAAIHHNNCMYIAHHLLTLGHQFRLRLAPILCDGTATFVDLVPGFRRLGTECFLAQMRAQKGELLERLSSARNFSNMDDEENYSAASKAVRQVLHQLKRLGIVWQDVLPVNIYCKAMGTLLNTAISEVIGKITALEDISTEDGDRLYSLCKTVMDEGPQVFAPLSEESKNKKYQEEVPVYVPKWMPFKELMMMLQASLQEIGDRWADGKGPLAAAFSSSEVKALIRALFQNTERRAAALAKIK

log2 fold change, inactive:
CCCCN(Cc1ccc(C(=O)NO)cc1)C(=O)Nc1ccccc1 [Nexturastat A] 0.093
COc1cc(Nc2ncc3c(n2)-c2ccc(Cl)cc2C(c2c(F)cccc2OC)=NC3)ccc1C(=O)O [alisertib] 0.031
Cc1cc(SCc2sc(-c3ccc(C(F)(F)F)cc3)nc2C)ccc1OCC(=O)O 0.088
O=C1NC(=NCc2cccs2)S/C1=C\c1ccc2ncccc2c1 -0.021
COc1cc2nc(-c3cc(F)ccc3O)nc(N[C@@H]3CNC[C@H]3C(C)(C)O)c2cc1OC 0.041
O=C(Nc1cccc(Nc2ncc(Br)c(NCCc3cnc[nH]3)n2)c1)N1CCCC1 -0.018
C[C@@H]1COCCN1c1cc(C2(S(C)(=O)=O)CC2)nc(-c2cccc3[nH]ccc23)n1 -0.029
C[C@@H](N)c1ccc(C(=O)Nc2ccnc3[nH]ccc23)cc1 0.129
NCC(=O)Nc1ccc(-n2nc(C(F)(F)F)cc2-c2ccc3c(ccc4ccccc43)c2)cc1 -0.007
NC(=O)c1cnc(N[C@@H]2CCCC[C@@H]2N)nc1Nc1cccc(-n2nccn2)c1 -0.027
C=CC(=O)N1CCC[C@@H](n2nc(-c3ccc(Oc4ccccc4)cc3)c3c(N)ncnc32)C1 [ibrutinib] -0.007
CC(=O)c1cnc2ccc(-c3cc(Cl)c(O)c(Cl)c3)nc2c1N[C@H]1CC[C@H](CN(C)C)CC1 0.011
CC[C@H](C)[C@H](NC(=O)[C@H]([C@@H](C)CC)N(C)C(C)=O)C(=O)N[C@H](C(=O)N[C@@H](CC(C)C)C(=O)[C@@]1(C)CO1)[C@@H](C)O [epoxomicin] -0.046
CCCc1cc(C)[nH]c(=O)c1CNC(=O)c1cc(-c2ccnc(N3CCN(C)CC3)c2)cc2c1cnn2C(C)C 0.072
C/C(=N\NC(=O)c1cccc(S(=O)(=O)N2CCOCC2)c1)c1cc(Cl)ccc1O 0.075
CC(C)N(C[C@H]1O[C@@H](n2cnc3c(N)ncnc32)[C@H](O)[C@@H]1O)[C@H]1C[C@@H](CCc2nc3cc(C(C)(C)C)ccc3[nH]2)C1 [pinometostat] 0.152
Cc1cccc(CC(=O)N2CCc3c2ccc(-c2cn(C)c4ncnc(N)c24)c3F)n1 0.034
Cc1cn(-c2cc(NC(=O)c3ccc(C)c(Nc4nccc(-c5cccnc5)n4)c3)cc(C(F)(F)F)c2)cn1 [nilotinib] -0.088
CN1CCC(CNc2ccc3ncc(-c4cccc(OC(F)(F)F)c4)n3n2)CC1 -0.108
COc1cc2ncnc(Nc3ccc(F)c(Cl)c3)c2cc1OCCCN1CCOCC1 [gefitinib] 0.135
CC(C)c1cnn2c(NCc3ccccc3)cc(NCCCCCCN)nc12 -0.213
CS(=O)(=O)c1ccc(-c2cnc(N)c(C(=O)Nc3ccccc3)n2)cc1 0.027
Cc1ccc(NC(=O)c2ccc(CN3CC[C@H](N(C)C)C3)c(C(F)(F)F)c2)cc1Nc1nccc(-c2cncnc2)n1 [bafetinib] 0.003
CC(C)(C)Cn1c(N)nc2ccc(-c3[nH]c(C(C)(C)C)nc3-c3ccc(F)cc3)nc21 [ralimetinib] 0.032
CN(CCOc1ccc(C[C@@H]2SC(=O)NC2=O)cc1)c1ccccn1 (racemic) [rosiglitazone] 0.066
CC[C@@H]1C(=O)N(C)c2cnc(Nc3ccc(C(=O)NC4CCN(C)CC4)cc3OC)nc2N1C1CCCC1 -0.197
CCCS(=O)(=O)Nc1ccc(F)c(C(=O)c2c[nH]c3ncc(Cl)cc23)c1F 0.053
CON(C)C(=O)N1N=C(c2cc(F)ccc2F)S[C@@]1(CCCN)c1ccccc1 [filanesib] 0.052
C[C@H](Nc1ncnc2nc[nH]c12)c1cc2cccc(Cl)c2c(=O)n1-c1ccccc1 [duvelisib] -0.002
O=C(CCCCCCC(=O)Nc1ccccc1)NO [vorinostat] 0.085
